Test [1] can be described thus: Tanguay_ZF_120hpf_EYE_legacy: (Legacy) Oregon State University Tanguay Lab 120 Hour Post-fertilization zebrafish Assay for Eye Malformation (AID 2283636).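 Also: binary presence or absence of eye malformation scored by brightfield in 120 hpf larvae.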 An outline of the steps: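 Binary brightfield scoring of eye defects at 120 hpf after static exposure from 6 hpf of single pronase-dechorionated wild-type embryos (28C, 0.64% DMSO). Non-mortality endpoints omitted where embryos died; fit vs DMSO.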

Test [2] can be described thus: Tanguay_ZF_120hpf_SNOU_legacy: (Legacy) Oregon State University Tanguay Lab 120 Hour Post-fertilization zebrafish Assay for Snout Malformation (AID 2283637). In short, it runs like this: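 Binary snout-malformation call at 120 hpf in wild-type 5D embryos, chorion removed by pronase, under static exposure from 6 hpf at 28C (0.64% DMSO). Embryos dying by 24 or 120 hpf excluded.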

Test [3] can be described thus: Tanguay_ZF_120hpf_JAW_legacy: (Legacy) Oregon State University Tanguay Lab 120 Hour Post-fertilization zebrafish Assay for Jaw Malformation (AID 2283638).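 As to AC50: active means more embryos with jaw malformation than DMSO controls.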 An outline of the steps:
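Wild-type 5D embryos, chorion removed at 4 hpf, dosed singly from 6 hpf; 28C static, sealed, foil-covered, to 120 hpf. Endpoint: jaw defect yes/no (brightfield); mortality excludes scoring.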

Test [4] in a line: Tanguay_ZF_120hpf_OTIC_legacy: (Legacy) Oregon State University Tanguay Lab 120 Hour Post-fertilization zebrafish Assay for Otic Vesicle Malformation (AID 2283639). An outline of the steps: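 Binary scoring of otic vesicle defects at 120 hpf in zebrafish (Tropical 5D) held under static exposure at 28C, sealed and shaded, with final DMSO 0.64%. Embryos dying by 24 or 120 hpf excluded; fitted positively against DMSO.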

The nature of test [5]: Tanguay_ZF_120hpf_PE_legacy: (Legacy) Oregon State University Tanguay Lab 120 Hour Post-fertilization zebrafish Assay for Pericardial Edema (AID 2283640).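 As to AC50: potency for increased incidence of pericardial edema versus DMSO baseline.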 In short, it runs like this: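 Zebrafish larvae are exposed from early development to 120 hpf at 28C, with 0.64% DMSO final. Each surviving larva receives a yes/no pericardial edema call by brightfield imaging, analysed relative to the DMSO baseline.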

A short description of test [6]: Tanguay_ZF_120hpf_BRAI_legacy: (Legacy) Oregon State University Tanguay Lab 120 Hour Post-fertilization zebrafish Assay for Brain Malformation (AID 2283641). An outline of the steps: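 Static exposure of staged wild-type embryos until 120 hpf, kept at 28C with light excluded and final DMSO of 0.64% (vol/vol). Presence or absence of brain malformation was noted under brightfield; mortality precluded scoring.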

Test [7] can be described thus: Tanguay_ZF_120hpf_SOMI_legacy: (Legacy) Oregon State University Tanguay Lab 120 Hour Post-fertilization zebrafish Assay for Somite Malformation (AID 2283647). In short, it runs like this: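 Somitogenesis defects are recorded as binary calls in whole larvae at 120 hpf after continuous static chemical exposure starting at 6 hpf in dechorionated 5D embryos. DMSO serves as negative control and baseline.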

Test [8] can be described thus: Tanguay_ZF_120hpf_PFIN_legacy: (Legacy) Oregon State University Tanguay Lab 120 Hour Post-fertilization zebrafish Assay for Pectoral Fin Malformation (AID 2283648).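 Also: each larva judged yes or no for fin defect by brightfield with dead larvae skipped.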 An outline of the steps:
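Pectoral fin malformation was recorded as a binary endpoint at 120 hpf in wild-type Tropical 5D larvae, which had been dechorionated and exposed statically from 6 hpf at 28C in 0.64% DMSO. Dead embryos were excluded.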

Test [9] can be described thus: Tanguay_ZF_120hpf_CFIN_legacy: (Legacy) Oregon State University Tanguay Lab 120 Hour Post-fertilization zebrafish Assay for Caudal Fin Malformation (AID 2283649). An outline of the steps:
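Single dechorionated 5D wild-type embryos are dosed at 6 hpf (final DMSO 0.64%) and held statically at 28C. Caudal fin malformation is recorded as present or absent at 120 hpf under brightfield, excluding dead embryos.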

Test [10] in a line: Tanguay_ZF_120hpf_PIG_legacy: (Legacy) Oregon State University Tanguay Lab 120 Hour Post-fertilization zebrafish Assay for Pigmentation Malformation (AID 2283650). In short, it runs like this: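 Pigment malformation recorded as a binary call at 120 hpf in zebrafish (Tropical 5D) exposed singly from 6 hpf after pronase dechorionation. Static, sealed, 28C exposure, 0.64% DMSO; mortality excludes scoring; positive-direction fit against DMSO.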

Test [11] can be described thus: Tanguay_ZF_120hpf_SWIM_legacy: (Legacy) Oregon State University Tanguay Lab 120 Hour Post-fertilization zebrafish Assay for Swim Bladder Malformation (AID 2283654).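 Also: swim bladder malformation in each larva scored yes or no under brightfield.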 In short, it runs like this:
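Scoring is binary for swim bladder defects at 120 hpf, by brightfield inspection of zebrafish larvae. Embryos were exposed singly from 6 hpf after pronase dechorionation, at 28C with 0.64% DMSO; mortality excluded scoring.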

A short description of test [12]: Tanguay_ZF_120hpf_TRUN_legacy: (Legacy) Oregon State University Tanguay Lab 120 Hour Post-fertilization zebrafish Assay for Truncated Body (AID 2283655). In short, it runs like this: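 Single dechorionated zebrafish embryos received test chemical from 6 hpf in 0.64% DMSO, kept at 28C. At 120 hpf, brightfield inspection noted any truncated body.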
Test [13] can be described thus: CCTE_Simmons_CellTiterGLO_HEK293T: Viability Assessment in CCTE's Assays for Thyroperoxidase (TPO) Inhibition, Simmons Lab (AID 2283665).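 As to AC50: cells exposed to compound for 24 h before readout; actives reduce ATP signal below DMSO vehicle meaning cytotoxicity.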 In short, it runs like this: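 Luciferase-coupled ATP content after 24 h exposure gives viability; 8-point series from 5 nM to 87.5 uM final in 0.5% DMSO. Human HEK293T cells, 1% FBS medium, three biological replicates, dichlone positive control.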
Background: In ATP-based viability assays light output follows the ATP content of the culture.

A short description of test [14]: Tanguay_ZF_120hpf_TR_legacy: (Legacy) Oregon State University Tanguay Lab 120 Hour Post-fertilization zebrafish Assay for Touch Response (AID 2283667). An outline of the steps:
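Binary touch-response endpoint in larvae at 120 hpf after static waterborne exposure from embryo stage (28°C, 0.64% DMSO vehicle, 5 uM trimethyltin chloride as positive control); embryos dead at 24 or 120 hpf excluded; fitted as gain versus DMSO.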

A short description of test [15]: Tanguay_ZF_120hpf_NC_legacy: (Legacy) Oregon State University Tanguay Lab 120 Hour Post-fertilization zebrafish Assay for Notochord and Tail Malformation (AID 2283656). In short, it runs like this: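 Binary scoring of notochord distortion by brightfield microscopy; embryos dying were not scored. Wild-type Tropical 5D embryos, chorion removed, exposed singly and statically from 6 to 120 hpf, 28C, sealed, 0.64% DMSO.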

Test [16] concerns Thyroperoxidase (TPO), gene 54314. The test is described as follows: CCTE_Simmons_AUR_rTPO: CCTE's Amplex UltraRed Assay for Thyroperoxidase (TPO) Inhibition, Simmons Lab (AID 2283662).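 Also: potency for loss of signal meaning inhibition of peroxidase activity.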 In short, it runs like this:
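Cell-free peroxidase activity assay using rat thyroid gland microsomes with excess H2O2 (300 uM) and 25 uM Amplex UltraRed. Compounds tested from 5 nM to 87.5 uM; fluorescence measured after 30 min at 37C, analysed relative to DMSO baseline.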

Read-out in test [17]: solute carrier (SLC10A1), SLC10A1 (gene 6554)
The experiment in a line: LTEA_HepaRG_SLC10A1: Life Technologies and Expression Analysis (LTEA) Assay for solute carrier (SLC10A1) using HepaRG (AID 2283657; active = hit-call score of the fitted dose curve at least 0.9, where 1 is the maximum; inactive = score below 0.9). The following applies: mRNA level, 48 h; actives raise or lower the signal. In short, it runs like this:
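SLC10A1 transcript measured by TaqMan qRT-PCR, housekeeping-normalised, after 48 h chemical treatment of human HepaRG cells. Eight concentrations (half-log, max 100 uM, 0.5% DMSO vehicle) in duplicate; fitted bidirectionally against DMSO baseline.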

Read-out in test [18]: matrix metalloproteinase-1 (MMP1), MMP1 (gene 4312)
The experiment in a line: LTEA_HepaRG_MMP1: Life Technologies and Expression Analysis (LTEA) Assay for matrix metalloproteinase-1 (MMP1) using HepaRG (AID 2283658; active = hit-call score of the fitted dose curve at least 0.9, where 1 is the maximum; inactive = score below 0.9). To be noted: mRNA level, 48 h; actives raise or lower the signal. An outline of the steps: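 In this screen, human liver HepaRG cultures receive each chemical in duplicate for 48 h (top 100 uM, 0.5% DMSO). MMP1 expression is then quantified by TaqMan qRT-PCR with ACTB/GAPDH/POLR2A normalization.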

Test [19] in a line: Tanguay_ZF_120hpf_CIRC_legacy: (Legacy) Oregon State University Tanguay Lab 120 Hour Post-fertilization zebrafish Assay for Circulatory Malformation (AID 2283651). In short, it runs like this:
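Binary circulatory malformation call at 120 hpf by brightfield imaging of zebrafish larvae; chorion removed at 4 hpf, static exposure from 6 hpf in sealed dark plates at 28C, final DMSO 0.64%; non-mortality endpoints skipped if embryo died.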

Read-out in test [20]: kallikrein-3 (KLK3), KLK3 (gene 354)
The test is described as follows: LTEA_HepaRG_KLK3: Life Technologies and Expression Analysis (LTEA) Assay for kallikrein-3 (KLK3) using HepaRG (AID 2283652; active = hit-call score of the fitted dose curve at least 0.9, where 1 is the maximum; inactive = score below 0.9). The following applies: mRNA level, 48 h; actives raise or lower the signal. In short, it runs like this:
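KLK3 transcript levels were measured by TaqMan qRT-PCR with normalisation to three housekeeping genes. HepaRG cultures received chemicals for 48 h at up to 100 uM (half-log, 8 points, 0.5% DMSO vehicle), fitted in both directions against DMSO.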

Inconclusive results are not listed. Calls of active or inactive are those of the source. The calls were made as follows, unless noted: active = hit-call score of the fitted dose curve at least 0.9, where 1 is the maximum; inconclusive = response in the unintended direction; inactive = score below 0.9.

With `[Cl-].[Cl-].[Hg+2]`, the AC50 was 1.05 µM (active) in test [1]; 3.82 µM (active) in [2]; 3.12 µM (active) in [3]; 3.86 µM (active) in [4]; 3.82 µM (active) in [5]; 1.22 µM (active) in test [6]. Further, the AC50 in test [7] is 3.87 µM (active); in test [8], 3.5 µM (active); in test [9] it was 1.08 µM (active); in test [10], 1.05 µM (active); in test [11], 1.02 µM (active); in [12], 3.83 µM (active). Moreover, the AC50 was 0.939 µM (active) in [13] and 1.15 µM (active) in [14].
Turning to `Cc1ccc(N=C=O)cc1N=C=O`, the call in [1], in test [2], in [3], in test [4], in test [5] and in test [6] was inactive. Moreover, the compound was called inactive in test [7], in test [8], in test [9], in test [12], in [15] and in [13]. Further, the half-maximal activity concentration (AC50) in test [16] is 16.9 µM (active).
Consider `CCOc1cccc(C2(N3CCN(c4ccccc4)CC3)CCC(C)CC2)c1` (stereo not drawn), for which the call in [1], in [2], in test [3], in test [4], in test [5] and in [6] was inactive. In addition, the call in test [7], in test [8], in [9], in test [10], in test [11] and in test [12] was inactive. Also, in test [15], the compound was called inactive.
As to `Nc1ccc(Cl)cc1N`, the compound was classed as inactive in test [1], in test [2], in test [3], in test [4], in test [5] and in test [6]. Further, the compound was called inactive in test [7], in test [8], in [9], in test [10], in test [11] and in test [12]. Moreover, the result in [13] and in test [14] was inactive. Further, the results for the AC50 in test [17], in test [18] and in test [16] were 20.9 µM (active), 50 µM (active) and 13.1 µM (active), respectively.
For `Cc1ccc(N)cc1`, the result in [1], in test [2], in [3], in test [4], in test [5] and in [6] was inactive. Moreover, the call in test [7], in test [8], in test [9], in [10], in [11] and in [12] was inactive. For the same compound, the compound was called inactive in test [15] and in test [13]. Further, the AC50 in test [16] was 0.0844 µM (active).
With `O=C(Nc1ccccc1)c1ccccc1I`, the AC50 was 10.5 µM (active) in test [1]; 12.1 µM (active) in [2]; 50.4 µM (active) in test [3]; 48 µM (active) in [4]; 43.5 µM (active) in [5]; 47.3 µM (active) in [8]. Also, the AC50 in test [9] was 45 µM (active). For the same compound, the outcome in [6], in [7], in test [10], in [11], in [12] and in test [15] was inactive.
As for `Cc1cc(N=Nc2ccccc2C)ccc1N`, the result in test [1], in [2], in [3], in test [4], in test [6] and in test [8] was inactive. Besides, the compound was called inactive in test [10], in test [19], in test [11] and in test [15]. In addition, the AC50 in test [5] is 55.7 µM (active); in test [12] it was 48.2 µM (active); in test [16], 9.17 µM (active); in [13] it was 18.9 µM (active).
In the case of `OCCCl`, the result in test [1], in test [2], in test [3], in [4], in test [5] and in [6] was inactive. For the same compound, the outcome in test [7], in [8], in test [9], in [10], in [11] and in test [15] was inactive.
`Cc1ccc([N+](=O)[O-])cc1`: the result in [1], in test [2], in [3], in test [4], in test [5] and in test [6] was inactive. Besides, the outcome in test [7], in test [8], in [9], in test [10], in test [19] and in test [20] was inactive. Besides, the compound was called inactive in test [11], in test [12], in test [15], in [17] and in test [18].

Broadly, the AC50 is the concentration giving half of the maximal activity seen.

Values taken from PubChem BioAssay (EPA / NIEHS).
